Some test systems named below: HCT-15 colon; HT29 colon; SNB-75 CNS; SNB-19 CNS; U251 CNS; PC-3 prostate; SK-MEL-5 melanoma; UACC-62 melanoma; LOX IMVI melanoma; SK-MEL-28 melanoma; SK-MEL-2 melanoma; EKVX NSCLC; SN12C renal; UO-31 renal; TK-10 renal; ACHN renal; CAKI-1 renal; A498 renal; CCRF-CEM leukemia; MOLT-4 leukemia.
Common to all, as to assay: NCI-60 one-dose screen, 48 h (100 = growth as untreated, 0 = no growth, -100 = all killed)
Conditions in all cases: 10 µM unless noted

About 83,000 compounds went through this panel and 20% of them were active in at least one assay; those are over-represented in the sample as a whole.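 96-well plates, one dose, 48 hours. Percent growth reported; active if below 10.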 Unmarked numbers belong to inactive results. Activity calls are given as the source filed them.

Take `CC1=CC=C(NC(=O)/C=C/c2ccccc2)CC1Nc1nccc(-c2cccnc2)n1` (stereo not given): the growth is 14.6% in the test on HCT-15 colon; 13.6% with HT29 colon; 8.46% (active) in the test with SNB-75 CNS; 66.8% in the test on SNB-19 CNS; 38.1% in the test with U251 CNS; 25.2% with PC-3 prostate. The growth is -42.9% (active) with SK-MEL-5 melanoma; 37.9% in the test with UACC-62 melanoma; 41.3% in the test with LOX IMVI melanoma; 35.3% with SK-MEL-28 melanoma; 28.2% in the test with SK-MEL-2 melanoma; 67.4% in the test with EKVX NSCLC. Moreover, the growth is 50.3% with SN12C renal; 65.2% with UO-31 renal; 107% in the test with TK-10 renal; 50.3% in the test with ACHN renal; 32.5% in the test with CAKI-1 renal; 24.7% with A498 renal. The growth was 19.4% in the test with CCRF-CEM leukemia and 26% in the test with MOLT-4 leukemia.
Take `CC[C@H](C)[C@H](NC(=O)[C@@H](N)CCC(N)=O)C(=O)N[C@@H](Cc1ccc(O)cc1)C(=O)N[C@@H](CCCCN)C(=O)N[C@@H](CCCCN)C(=O)N[C@@H](Cc1ccc(O)cc1)C(=O)N[C@@H](CCCNC(=N)N)C(=O)N[C@H](C(=O)N[C@@H](Cc1c[nH]c2ccccc12)C(=O)N[C@@H](Cc1ccc(O)cc1)C(=O)N[C@@H](CCCNC(=N)N)C(=O)N[C@@H](CCCCN)C(=O)N[C@@H](C)C(=O)N[C@@H](Cc1c[nH]c2ccccc12)C(=O)N[C@@H](CCCCN)C(=O)N[C@H](C(=O)N[C@@H](CC(C)C)C(=O)NCC(=O)N[C@@H](CCCCN)C(=O)N[C@H](C(N)=O)C(C)C)C(C)C)[C@@H](C)O`: the growth with HCT-15 colon is 4.9% (active); in the test with HT29 colon it was 63.6%; with SNB-75 CNS, 15.5%; in the test with SNB-19 CNS, 49.3%; with U251 CNS it was 23.7%; in the test on PC-3 prostate it was -37% (active). The growth is -38% (active) with SK-MEL-5 melanoma; -71.2% (active) in the test with UACC-62 melanoma; 69.8% in the test on LOX IMVI melanoma; 16.3% in the test with SK-MEL-28 melanoma; 43.3% with SK-MEL-2 melanoma; -34.5% (active) in the test on EKVX NSCLC. The growth in the test on SN12C renal was 12.4%; in the test with UO-31 renal it was 76%; in the test with TK-10 renal it was 8.22% (active); in the test with ACHN renal, 65.6%; in the test with CAKI-1 renal, 7.94% (active); with A498 renal, 64.6%. Also, the growth in the test with CCRF-CEM leukemia was 5.19% (active); in the test with MOLT-4 leukemia, 52.9%.
On to `O=C(NCc1ccc(Cn2c(=O)sn(-c3ccc(Cl)cc3)c2=O)cc1)OCc1ccc2c(Cl)cc(Cl)c(O)c2n1`, for which the growth is 15.7% in the test with HCT-15 colon; 111% in the test with HT29 colon; 69% with SNB-75 CNS; 39.1% with SNB-19 CNS; 36.3% with U251 CNS; 35.5% in the test with PC-3 prostate. For the same compound, the growth in the test on SK-MEL-5 melanoma is 33%; in the test with UACC-62 melanoma, 33.4%; in the test with LOX IMVI melanoma, 31.6%; in the test on SK-MEL-28 melanoma, 47%; in the test on SK-MEL-2 melanoma, 74.3%; in the test on EKVX NSCLC, 44%. Further, the growth with SN12C renal was 38.1%; in the test with UO-31 renal, 13%; with TK-10 renal it was 63.7%; in the test on ACHN renal, 26%; in the test on CAKI-1 renal, 52.1%; in the test with A498 renal it was 70.1%. For the same compound, the growth in the test with CCRF-CEM leukemia is 31.9%; in the test with MOLT-4 leukemia, 19.3%.
On to `NC(=O)c1c(NC(=O)/C=C/c2cccs2)sc2c1CCC(=O)C2`, for which the growth with HCT-15 colon was 13.1%; in the test on HT29 colon it was 15.8%; in the test on SNB-75 CNS, 56.5%; in the test on SNB-19 CNS it was 64.5%; in the test with U251 CNS, 22.2%; in the test on PC-3 prostate it was 13.4%. In addition, the growth is 24.4% in the test with SK-MEL-5 melanoma; 16.9% in the test with UACC-62 melanoma; 18.4% in the test on LOX IMVI melanoma; 41.8% in the test with SK-MEL-28 melanoma; 49.7% with SK-MEL-2 melanoma; 40.4% in the test with EKVX NSCLC. Also, the growth is 23.1% in the test on SN12C renal; 5.7% (active) with UO-31 renal; 43.9% in the test on TK-10 renal; 5.27% (active) in the test on ACHN renal; 14.2% in the test with CAKI-1 renal; 115% with A498 renal. For the same compound, the growth is 10.5% with CCRF-CEM leukemia and 21.8% with MOLT-4 leukemia.
Consider `COc1cc(OC)cc(-c2ccc(-c3ccc(C(=N)N)cn3)s2)c1`, for which the growth with HCT-15 colon was 41.7%; in the test with HT29 colon, 37.2%; in the test with SNB-75 CNS, 94.6%; in the test on SNB-19 CNS, 92.1%; in the test on U251 CNS, 5.78% (active); in the test with PC-3 prostate, 69.1%. The growth is 80.5% with SK-MEL-5 melanoma; 98.2% in the test with UACC-62 melanoma; 14% with LOX IMVI melanoma; 109% in the test with SK-MEL-28 melanoma; 104% in the test with SK-MEL-2 melanoma; 95.6% in the test with EKVX NSCLC. For the same compound, the growth in the test with SN12C renal is 79.2%; with UO-31 renal, 94.2%; with TK-10 renal, 113%; with ACHN renal, 75%; with CAKI-1 renal, 69.8%; in the test on A498 renal it was 102%. Further, the growth in the test on CCRF-CEM leukemia was 8.54% (active); in the test with MOLT-4 leukemia, 49.3%.
For `Cn1ccnc1CN1CCSC(C(=O)Nc2ccccc2)C1` (stereo not given), the growth with HCT-15 colon was 95.4%; in the test on HT29 colon it was 95.1%; with SNB-75 CNS, 79.5%; in the test on SNB-19 CNS, 93%; in the test with U251 CNS it was 93.1%; in the test with PC-3 prostate, 92.3%. For the same compound, the growth in the test on SK-MEL-5 melanoma was 95.4%; in the test on UACC-62 melanoma, 87.7%; in the test on LOX IMVI melanoma it was 98.7%; with SK-MEL-28 melanoma, 100%; with SK-MEL-2 melanoma, 102%; in the test on EKVX NSCLC, 106%. In addition, the growth was 91.4% in the test with SN12C renal; 89.2% in the test on UO-31 renal; 101% in the test on TK-10 renal; 93.2% in the test on ACHN renal; 89.2% in the test with CAKI-1 renal; 97% in the test on A498 renal. The growth with CCRF-CEM leukemia is 80.9%; with MOLT-4 leukemia, 94.3%.

Source of the values: PubChem BioAssay (NCI).
